In PubChem BioAssay AID624117 (National Center for Advancing Translational Sciences (NCATS), 2012):
Inconclusive results are not listed. The call rests on the fitted dose curve; in most records, active means well fitted curve in the direction sought with a large enough effect; inconclusive means small, poorly fitted or top-dose-only effect, or another doubt; inactive means no such curve, though single readings can be large or run the other way.

Test: qHTS Assay for Rab9 Promoter Activators: Hit Validation Using Renilla Luciferase Read-Out; further: % of control where 0% means no effect
Details: Huh7 NPC1 promoter Renilla luciferase reporter, 24 h; series mostly up to 76.9 µM; activation (negative = inhibition): at the top concentration
Excerpt: Niemann Pick Type C (NPC) is a rare neurodegenerative lipidosis that is characterized by lipid storage in the endosomal/lysosomal system. Treatment modalities for this devastating disease are currently non-existent due to the severe obstacles associated with accessing the central nervous system with proteins or genes. The majority of mutations causing NPC disease are missense mutations that are distributed throughout the length of the NPC1 protein, with the most prevalent being the I1061T allele. Although NPC1 mutant proteins may be functional, they are typically trapped in the ER due to misfolding. […] We have developed and optimized a cell based renilla luciferase reporter assay in 1536 well format for the identification of up-regulators of the mutant NPC1 promoter. This assay presents data on the validation of hits from the primary screen, which used a firefly luciferase read-out. NIH Chemical Genomics Center [NCGC] NIH Molecular Libraries Probe Production centers Network [MLPCN] MLPCN Grant: MH089375 Assay Submitter (PI): Yiannis A. Ioannou
Huh7 cells stably expressing NPC promoter-luciferase will be seeded at 1,500 cells/well in 5 uL in 1,536-well white opaque plates with 23 nL/well of compound in DMSO solution. The assay plates will be incubated at 37 deg C for 24 hours, after which 3 uL/well BriteLite plus luciferase detection reagent mixture (Perkin Elmer) will be added. Luminescence signal will be measured in a ViewLux plate reader (Perkin Elmer) after a 10 minute incubation at the room temperature.

Activation (negative = inhibition), inactive:
CCCOC(=O)Cn1cnc2scc(-c3ccc(OC)cc3)c2c1=O -4.52%
CCOCC(=O)Nc1c(C(=O)Nc2ccc3c(c2)OCCO3)oc2ccccc12 -20.3%
Cc1ccc(C(=O)c2cncc(Br)c2)cc1 7.59%
CCCc1cc(C(=O)Nc2ccccc2SC)no1 24.4%
CCC(=O)N1c2ccccc2NC2=C(C(=O)CCC2)C1c1ccc(N(C)C)cc1 (stereo not given) 4.45%
O=C(NCC1CCCO1)C(c1ccc(F)cc1)N(Cc1ccc2c(c1)OCO2)C(=O)c1ccc(CN2CCOCC2)o1 (stereo not given) -4.06%
Cc1ccc(S(=O)(=O)N2CCN(c3cnn(C)c(=O)c3Cl)CC2)cc1 -10.5%
CC(Sc1nnc(C(F)(F)F)n1C)C(=O)Nc1ccc(S(N)(=O)=O)cc1 (stereo not given) -17.9%
C=CCOC(=O)N1CCN(c2cccc(C(F)(F)F)c2)CC1 -2.4%
Cc1cc(C)cc(N(CC(=O)NC2CCCC2)C(=O)CNC(=O)c2ccco2)c1 13.6%
Cc1c(C(O)CN2CCN(Cc3ccc4c(c3)OCO4)CC2)c2ccccc2n1C (stereo not given) 11.6%
Cc1ccccc1NC(=O)Cc1nc(COC(=O)CC(C)c2ccccc2)cs1 (stereo not given) 2.23%
COc1ccc(C(=O)OCC(=O)N2CCCC2=O)c(OC)c1 14.1%
O=C(NNC(=O)C1COc2ccccc2O1)c1ccccc1O (stereo not given) -1.57%
Cc1cccc(N2CCN(C(=S)c3ccccc3)CC2)c1 1.13%
CC(C)CC(=O)N1CCN(c2ccc(NC(=O)c3ccco3)cc2)CC1 -4.48%
Cc1ccc(NC(=O)c2c(O)c3ccccc3n(C)c2=O)nc1 10.5%
COc1ccc(-n2cc(-c3ccc(Cl)cc3)[nH]c2=S)cc1 -11.6%
Cc1nc(-c2ccccn2)sc1C(=O)Nc1ccc(F)cc1F -5.7%
Cn1c(SCc2ccccc2)nnc1-c1cnccn1 13.7%
COc1cccc(C2Nc3ccccc3NC3=C2C(=O)CC(C)(C)C3)c1 (stereo not given) -1.62%
O=C(CSc1nnc(Cc2cc(=O)[nH]c(=O)[nH]2)n1-c1ccc(Cl)cc1)NC1CCCC1 2.15%
O=C(C1COc2ccccc2O1)N1CCN(S(=O)(=O)c2ccccc2)CC1 (stereo not given) 5.12%
N#C/C(=N\Nc1ccc(Cl)cc1)C(=N)N1CCCCC1 -5.18%
COCCNC(=O)CN1C(=O)NC(c2ccccc2)(c2ccccc2)C1=O 2.14%
O=C(CN1C(=O)COc2ccc(Cl)cc21)NCC1CCCO1 (stereo not given) 1.1%
O=C(CSc1nnc(-c2ccccn2)o1)Nc1ccccc1Cl -3.21%
COc1ccc(C2(CNC(=O)/C=C/c3ccco3)CCCC2)cc1OC 2.65%
Cc1ccc(C#N)c(SCC(=O)Nc2nccs2)n1 -0.351%
O=C(Nc1ccc(-c2nc3cccnc3s2)cc1)c1ccc(Cl)nc1 -1.72%
O=C(c1cc2cc([N+](=O)[O-])ccc2oc1=O)n1cccn1 -1.56%
Nc1nc(SCCO)[nH]c(=O)c1NC(=O)c1ccco1 10.2%
O=C(COc1ccccc1F)Nc1ccc(-c2nc3ccccc3s2)cc1 -14.2%
Cc1ccc(NC(=O)COC(=O)C2C3CC4OC(=O)C2C4C3)cc1Cl (stereo not given) -7.4%
CC(C)C(NC(=O)c1ccc([N+](=O)[O-])cc1Cl)C(=O)N1CCCC1 (stereo not given) 1.06%
COc1cccc(C(C(=O)NC2CCCC2)N(CCC(C)C)C(=O)CCC(=O)Nc2cc(C)on2)c1 (stereo not given) 14.4%
O=S(=O)(c1cccs1)N1CCN(c2ncccn2)CC1 -5.33%
Nc1c(N(CCO)C(=O)/C=C/c2ccco2)c(=O)[nH]c(=O)n1Cc1ccccc1 -0.0645%
CCCN(CCC)CCCNC(=O)c1cc2cc3ccc(Cl)cc3nc2o1 -30.2%
COc1cccc(NC(=O)CN2C(=O)CSc3ccc(S(=O)(=O)N4CCC(C)CC4)cc32)c1 -28.4%
